Compound activity as filed in PubChem BioAssay.
DT40 TDP1 CPT – qHTS for Inhibitors of human tyrosyl-DNA phosphodiesterase 1 (TDP1): qHTS in cells in presence of CPT | Potency, µM (doses to about 46.2 µM), without a hit: top-dose activity change, negative = growth inhibition, hits mostly inhibitors | 12% of 420,000 active | chicken DT40 Tdp1-/-;hTDP1 cells + 20 nM CPT, ATP luminescence, 48 h; further: potency means the concentration at half of the fitted maximal effect; nearly all actives have a fitted effect of over 55% in size
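Chicken DT40 Tdp1-/- cells stably complemented with human TDP1 were seeded at 400 cells/well in medium containing 20 nM camptothecin, exposed to pin-transferred compounds, and grown at 37 °C for at least 48 hr. Viability was read as ATP luminescence.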
Gal4-VP16 FLuc – VP16 counterscreen qHTS for inhibitors of ROR gamma transcriptional activity | Potency, µM (doses to about 53.6 µM), for the others: top-dose activity, negative = inhibition, usual class: inhibitors | 3.5% of 310,000 active | Drosophila S2 Gal4-VP16 UAS-luciferase, luminescence, 20 h | AID 2546, 2010;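 further: Gal4-VP16 expression switched on by copper sulfate through the metallothionein promoter; potency means the concentration at half of the fitted maximal effect; nearly all actives have a fitted effect of over 50% in size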
LDHA inh – qHTS assay for inhibitors of human lactate dehydrogenase. purified LDHA, NADH/diaphorase-resazurin fluorescence; hits give low values. activity change, % (values are at about 110 or 230 µM). 0.15% of 480,000 active. AID 1347041, 2019; in the data active means activity change below about -30%; inconclusive means mostly about -25% to -30%;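 further: plate controls were DMSO wells for no effect and wells without enzyme for full effect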
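Human LDH5 at 2 nM final in Tris HCl pH 7.4 with 0.06 mM NADH and 0.2 mM pyruvate, reacted 5 minutes at room temperature. Remaining NADH coupled via diaphorase/resazurin; resorufin fluorescence read at 0 and 20 minutes, normalized to enzyme-free and DMSO wells.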
DT40 TDP1 no CPT – qHTS for Inhibitors of human tyrosyl-DNA phosphodiesterase 1 (TDP1): qHTS in cells in absence of CPT. DT40 Tdp1-/- hTDP1 cells, no CPT, ATP luminescence, 48 h. Potency, µM (series often up to 46.2 µM), for inactives: top-dose activity change, negative = growth inhibition, usual class: inhibitors. 15% of 420,000 active. AID 686978, 2013; further: potency means the concentration at half of the fitted maximal effect; nearly all actives have a fitted effect of over 55% in size
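Luminescent ATP content (CellTiter-Glo) served as the growth readout. Knockout chicken DT40 cells expressing human TDP1 were exposed to compounds without camptothecin for a minimum 48 hr at 37 °C.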
IL-1B inflam inh – qHTS for Inhibitors of Inflammasome Signaling: IL-1-beta AlphaLISA Primary Screen. 4.7% of 360,000 active. activity change, % at 57.5 µM. AID 743279, 2014. THP-1 LPS/ATP IL-1B secretion, AlphaLISA, 16 h; hits give low values; in the data active means activity change below about -50%; inconclusive means mostly about -30% to -49%
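THP-1 cells pretreated 1 hr with compounds (up to 57.5 uM final), then stimulated with LPS (250 ng/mL final) plus ATP (1.25 mM final); secreted IL-1B measured by AlphaLISA after 16 hr, decreased signal indicating inhibition.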
RORgamma inh – qHTS for inhibitors of ROR gamma transcriptional activity; Drosophila S2 Gal4-RORgamma UAS-luciferase reporter, 20 h; Potency, µM (highest dose often 53.6 µM), for inactives: at the top dose activity change, negative = inhibition, most hits filed as inhibitors; 5.4% of 310,000 active; further: potency means the concentration at half of the fitted maximal effect; nearly all actives have a fitted effect of over 60% in size
Target sequence (P51450 whole entry, looked up, the tested form may be a part): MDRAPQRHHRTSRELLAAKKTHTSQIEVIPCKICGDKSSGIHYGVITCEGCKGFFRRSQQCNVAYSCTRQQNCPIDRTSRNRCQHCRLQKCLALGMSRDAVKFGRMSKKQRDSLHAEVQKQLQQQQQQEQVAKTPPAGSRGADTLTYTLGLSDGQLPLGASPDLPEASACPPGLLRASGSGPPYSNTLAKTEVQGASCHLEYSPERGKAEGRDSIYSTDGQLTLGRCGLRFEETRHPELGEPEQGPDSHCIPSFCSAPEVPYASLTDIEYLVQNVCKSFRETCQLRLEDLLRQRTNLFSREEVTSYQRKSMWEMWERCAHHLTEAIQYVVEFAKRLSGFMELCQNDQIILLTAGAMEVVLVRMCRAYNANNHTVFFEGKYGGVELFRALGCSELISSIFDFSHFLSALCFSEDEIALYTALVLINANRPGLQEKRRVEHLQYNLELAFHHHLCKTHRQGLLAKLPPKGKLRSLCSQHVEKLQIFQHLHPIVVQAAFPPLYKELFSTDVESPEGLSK
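Using a luciferase readout, inhibitors were identified by reduced reporter activity in Drosophila cells coexpressing a copper-inducible Gal4–ROR gamma fusion and UAS-driven Photinus luciferase, incubated 20 hr after 700 uM copper sulfate.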
Active calls of the source: *; ? = inconclusive; . = no result given; ! = a repeat was not active; [ ] = dose if it differs, or a comment. This is a sample that favours compounds with a hit; in the whole collection about 18% have one here. Unless noted, the call rests on the fitted dose curve; in most records, active means well fitted curve in the direction sought with a large enough effect; inconclusive means small, poorly fitted or top-dose-only effect, or another doubt; inactive means no such curve, though single readings can be large; an effect the other way counts as inactive or inconclusive. Unless noted, on the % scale 0 is the no-effect control and ±100 the full control effect.

SMILES	DT40 TDP1 CPT	Gal4-VP16 FLuc	LDHA inh	DT40 TDP1 no CPT	IL-1B inflam inh	RORgamma inh
O=C(c1cccs1)N1C[C@@H](n2cc(C3CC3)nn2)[C@H](O)C[C@@H]1c1ccccc1	-3%	.	-37*	?	-2	.
CCC(Oc1ccccc1F)C(=O)N1CCC(c2nc3ccccc3o2)CC1 (stereo unspecified)	.	.	11	.	.	.
COc1cc(N(C(=O)Cc2cccs2)C(C(=O)NC2CCCCC2)c2cccc(OC)c2OC)ccc1-n1cnnn1 (stereo unspecified)	12µM*	1%	-2	26µM*	-3	15%[10 µM]
COc1ccc(Br)cc1CNc1ccc(O)cc1	?	?	22	?	-95*	8.9µM*
CCOc1ccc2nc(N3CCCC(C(=O)Nc4cccc(Cl)c4C)C3)sc2c1 (stereo unspecified)	?	.	1	?	.	.
CCc1nc2ccc(C(=O)Nc3ccc(OC)c(OC)c3)cn2c1N(C)CCC(C)C	?	.	1	?	?	.
CCCCCCn1c(O)c(/C=C2\C=NN=C2c2ccccc2)sc1=S	?	-11%	4	23µM*	-87*	37%
COc1ccc(C(=O)c2nccc3cc(OC)c(OC)cc23)cc1OC	?	.	37	?	66	.
CCOC(=O)c1sc(Nc2nc(OC)cc(OC)n2)nc1C	?	-1%	-11	21µM*	53	8%
O=S(=O)(NCCCc1ccccc1)c1cccc2nsnc12	?	-4%	1	?	-5	38%
CCCc1nc2c(-c3ccccc3)c(C)[nH]n2c(=O)c1Cl	.	.	5	.	.	.
Cc1ccc(OCC(=O)NCc2cccc(NC(=O)C3CC3)c2)c(Br)c1	.	.	-1	.	.	.
CCN(CC)S(=O)(=O)c1ccc(S(=O)(=O)N(CC(=O)Nc2ccccc2)Cc2ccco2)cc1	18µM*	-21%	-4	?	6	40%
Cc1cccc(N2CCN(C(=O)Cn3c(=O)c4cccn4c4ccc(F)cc43)CC2)c1C	21µM*	.	1	10µM*	.	.
O=C(CCn1c(=O)[nH]c2ccccc2c1=O)N1CCN(c2cccc(C(F)(F)F)c2)CC1	16µM*	-13%	-1	18µM*	?	?
COc1ccc(/C=C2/CCCC(C(=O)C(F)(F)F)=C2O)cc1OC	23µM*	?	1	18µM*	?	18µM*
Cc1ccc(N2CCCS2(=O)=O)cc1NS(=O)(=O)c1ccc(F)cc1C	.	.	0	.	.	.
C[C@@H]1CN=C2N(CCNC(=O)CCC3CCCCC3)[C@H](Cc3ccc(O)cc3)CN21	13µM*	1%	-1	16µM*	12	17%
C=CCNc1nc2cc(-c3cccc(Cl)c3)sc2c(=O)n1C	13µM*	.	-11	16µM*	79	.
COc1ccccc1C(=O)CSc1nccn1C	?	?	-4	16µM*	-19	-29%
Clc1ccc(-c2nc(NCCCN3CCOCC3)c3ccccc3n2)cc1	?	2%	-7	18µM*	-75*	8%
C(=C\c1ccccc1)/CN1CCN(C(CCc2ccccc2)c2nnnn2C2CCCC2)CC1 (stereo unspecified)	18µM*	.	-2	?	?	.
Cn1c(=O)c2c(ncn2CC(=O)Nc2ccccc2)n(C)c1=O	-23%	5%	-2	-29%	8	0%
COc1cc(C(O)c2nc(/C=C/c3ccc(C(F)(F)F)cc3)cs2)ccc1F (stereo unspecified)	?	.	-2	?	-20	.
CC1(C)CC(=O)C2=C(C1)OC(N)=C(C#N)C2c1ccc(-c2ccccc2Cl)o1 (stereo unspecified)	.	.	0	.	.	.
CCC(C)NC(=O)C1=Cc2sc3c(c2CS1)CCCC3 (stereo unspecified)	.	.	8	.	.	.
N#Cc1ccc(CN2CCc3cc(S(=O)(=O)N4CCOCC4)ccc32)c(F)c1	.	.	3	.	.	.
O=C1/C(=C/c2ccccc2)SC(=S)N1CC(=O)N1CCCCC1c1cccnc1 (stereo unspecified)	15µM*	24%	-2	16µM*	-24	14%
Cc1ccc(NC(=S)NC2CCSc3ccccc32)cc1C (stereo unspecified)	16µM*	4µM*	-2	?	-81*	3.5µM*
